Bioassay records deposited in PubChem by Bradner/Qi Labs at DFCI.
This is one part of a sample in which hits are shown more often than they occur.
CBX7 AlphaScr = CBX7 chromodomain binding inhibitors, primary screen, biochemical, AlphaScreen; AlphaScreen His6-CBX7 / biotin-H3K27me3 peptide binding; stronger effect = lower value; normalised signal (fraction of DMSO) (test concentration not listed); actives 1.1% (n = 66,000); AID 1224903, 2016; in the data active means normalised signal below about 0.5
Target sequence (O95931 whole entry, looked up): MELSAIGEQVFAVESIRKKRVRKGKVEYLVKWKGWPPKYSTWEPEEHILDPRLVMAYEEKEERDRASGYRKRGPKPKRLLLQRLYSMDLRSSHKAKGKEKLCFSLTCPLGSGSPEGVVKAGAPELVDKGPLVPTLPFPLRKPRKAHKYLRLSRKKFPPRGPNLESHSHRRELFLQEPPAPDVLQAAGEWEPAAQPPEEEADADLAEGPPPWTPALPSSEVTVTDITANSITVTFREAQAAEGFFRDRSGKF
Hits are given with their value; . = inactive.

SMILES	CBX7 AlphaScr
COc1ccc(-c2nc(-c3ccccc3F)[nH]c2-c2ccc(OC)cc2)cc1	0.466
CC(C)c1ccc(OCc2nc(-c3ccccc3Cl)no2)cc1	.
Cc1ccccc1-c1noc(COc2ccc(C(C)(C)C)cc2)n1	.
CC(=O)N1CCc2cc(S(=O)(=O)NC(C(=O)N3CCC4(CC3)OCCO4)C(C)C)ccc21 (configuration not stated)	.
Cc1ccccc1OCCCCCc1c(C)n[nH]c1C	.
Cc1ccc(C)c(NC(=O)CCc2c(C)nc3cc(-c4cccc(F)c4)nn3c2C)c1	.
COc1ccc(CNC(=O)C(=O)Nc2cccc(Br)c2)cc1	.
O=C(Nc1nnc(-c2ccc(Cl)s2)o1)c1ccc(S(=O)(=O)N2CCCC2)cc1	0.046
CCCn1cnc2cc(NCc3ccccc3Cl)ccc21	.
Cc1ccc(CNC(=O)c2cnn3c(C)c(Cc4ccccc4C)c(C)nc23)cc1	.
Cc1ccc(-c2nc3ccccn3c2Nc2ccc(F)cc2)cc1	.
O=C1Nc2ccccc2OC1CC(=O)N1CCN(Cc2ccccc2)CC1 (configuration not stated)	.
Cc1ccc2nsnc2c1NC(=O)c1ncn[nH]1	0.452
COc1ccc(-c2nnc(NC(=O)c3ccc(S(=O)(=O)N4CCCC4)cc3)o2)cc1	.
Cc1ccc(OCc2nc(C#N)c(N3CCC(Cc4ccccc4)CC3)o2)cc1	.
Cc1ccc(N2CC(C(=O)NCc3ccccc3Cl)CC2=O)cc1 (configuration not stated)	.
COC(=O)c1c[nH]n2c(NC3CCC(C)CC3)c(-c3cccc(C)c3)nc12 (configuration not stated)	0.24
COC(=O)c1c[nH]n2c(NCCc3ccccc3)c(-c3ccc(C)cc3)nc12	.
Cc1cccc(-c2nc(CN3CCCC(C(=O)NC4CCCC(C)C4C)C3)c(C)o2)c1 (configuration not stated)	.
N#Cc1nc(COc2ccccc2F)oc1NCCc1ccccc1	0.491
Cc1ccc(NC(=O)Cn2c(SCc3cc(C)ccc3C)nc3ccncc32)c(C)c1	.
CC1CCC(NC(=O)C2c3cccn3CC(=O)N2Cc2ccccc2)CC1 (configuration not stated)	.
Cc1ccc(C)c(-c2csc(Nc3ccc4c(c3)OCO4)n2)c1	0.35
O=C(Nc1nnc(-c2ccccc2)o1)c1ccc(Cl)c(Cl)c1	.
Cc1ccc2c(c1)N(CCCC(=O)NCCCN1CCOCC1)C(=O)CO2	.
SMILES	CBX7 AlphaScr
Cc1ccn2c(Nc3ccccc3C)c(-c3ccc(C)s3)nc2c1	.
CCNC(=O)CC1Sc2ccccc2NC1=O (configuration not stated)	.
CCCCN1CCCc2cc(CN(CCCN3CCOCC3)C(=O)Nc3ccccc3)ccc21	.
COc1ccc2c(c1)c(=O)c(S(=O)(=O)c1ccccc1)cn2Cc1cccc(F)c1	.
Cn1c(CNc2cc(Cl)ccc2Cl)nc2ccccc21	.
CCc1nnc(NC(=O)c2ccc(S(=O)(=O)N3CCCCC3)cc2)o1	0.1
CCn1cnc2cc(NCc3cccc(OC)c3)ccc21	.
Cc1ccc(C)c(-c2[nH]c(-c3cccc(O)c3)nc2-c2ccccc2)c1	.
Cc1nc(C)c(-c2csc(Nc3cccc(O)c3)n2)s1	.
COc1ccc(NC(=O)c2c(NCc3sccc3C)sc3c2CCCCC3)c(OC)c1	.
COc1cc(OC)cc(-c2nnc(NC(=O)c3ccc(S(=O)(=O)N4CCC(C)CC4)cc3)o2)c1	.
CCN(CC)CCCNC(=O)c1cn(CC(C)C)c(=O)c2cc(OC)c(OC)cc12	.
CCCCOc1ccc(C(=O)NCCc2cc3c(OC)ccc(OC)c3[nH]c2=O)cc1	.
Cc1ccc(-c2nc(NC(=O)c3ccccc3Br)sc2C)cc1	.
COc1cc(NC(=O)CCc2c(C)nc3cc(-c4cccc(F)c4)nn3c2C)cc(OC)c1	.
COc1ccc(C2=NOC(C(=O)Nc3ccc(F)cc3F)C2)cc1OC (configuration not stated)	.
COc1ccc(S(=O)(=O)Nc2cccc(C)c2C)c2cccnc12	.
COc1ccccc1-c1c(C)nn2c(N(C)Cc3ccccc3)cc(C)nc12	.
N#Cc1nc(COc2ccc(F)cc2)oc1NCCc1ccccc1	.
COC(=O)c1c[nH]n2c(NC3CCCCC3)c(-c3ccc(Cl)cc3)nc12	.
O=c1c2cccnc2n(Cc2ccc(F)cc2)c(=O)n1Cc1ccccc1Cl	.
O=C(Nc1nnc(-c2ccc(F)cc2)o1)c1ccc(S(=O)(=O)N2CCCC2)cc1	0.013
COc1ccc(NC(=O)COCc2cc(-c3ccc(F)cc3)on2)cc1OC	.
Cc1ccc(Nc2c(-c3ccsc3)nc3cccc(C)n23)cc1	.
Cc1ccn2c(Nc3ccc4c(c3)OCCO4)c(-c3cccs3)nc2c1	.
SMILES	CBX7 AlphaScr
N#Cc1nc(COc2ccccc2Cl)oc1NCCCn1ccnc1	0
CC1CCC2C3(C)COC(C)(C)OC3CCC2(C)C12CCC(C)(CO)O2 (configuration not stated)	.
CCCCn1cnc2cc(NCc3cccc(OC)c3)ccc21	0.357
N#Cc1nc(COc2ccc(Br)cc2)oc1N1CCCCCC1	0.42
CCc1nnc(NC(=O)c2ccc(S(=O)(=O)N3CCC(C)CC3)cc2)o1	.
COc1ccc(NC2c3ccccc3C(=O)N2c2ccc(C)cn2)cc1OC (configuration not stated)	.
Brc1ccc(Nc2nc(-c3ccc(Br)cc3)cs2)cc1	.
Cc1ccc(NC2c3ccccc3C(=O)N2Cc2ccccc2)cc1 (configuration not stated)	.
CCOC(=O)N1CCN(C(=O)C2CCCN(c3nc4ccc(OCC)cc4s3)C2)CC1 (configuration not stated)	.
CCOC(=O)c1c(NC(=O)c2cc(Cl)ccc2OC)sc2c1CCCCC2	.
COc1ccc(C2CC(=O)N(CC(=O)Nc3cccc(Cl)c3)c3ccccc3S2)cc1 (configuration not stated)	.
COc1ccc(-c2nn(C)c3sc(C(=O)NCCCN4CC(C)CC(C)C4)cc23)cc1OC (configuration not stated)	.
CCCCN1CCCc2cc(CN(CCCN3CCOCC3)C(=O)Nc3ccc(CC)cc3)ccc21	0.23
O=C(CSc1nnc(-c2cccnc2)o1)Nc1ccc(Cl)c(Cl)c1	0.47
Cc1ccc(C)c(N2CCN(C(=O)CC3Sc4ccccc4NC3=O)CC2)c1 (configuration not stated)	0.495
O=C(O)c1ccc(-c2nc(-c3ccc(C(=O)c4ccc(F)cc4)cc3)c(-c3ccc(F)cc3)[nH]2)cc1	.
COc1ccc(Nc2ncc(C(=O)Nc3cccc(Cl)c3)c3ccccc23)cc1	0.2
c1ccc(Nc2nc(-c3cccs3)cs2)cc1	.
O=C(CN1C(=O)COc2ccccc21)NC1CCCCCCC1	.
Cc1ccccc1-c1nnn(CC(=O)Nc2ccc(OC(F)(F)F)cc2)n1	.
CCN(CCCNC(=O)Cc1cn(C)c2ccccc12)c1cccc(C)c1	0.316
COc1ccc(N2Cc3cccc(C(=O)Nc4ccccc4OC)c3C2=O)cc1	.
O=C(CSc1nccn1-c1ccccc1)Nc1nccs1	.
